From PubChem BioAssay (NCATS)
Results filed as inconclusive are left out. A number with no mark means an inactive call. Calls come from the whole dose curve; as a rule, active = well fitted curve in the direction sought with a large enough effect; inconclusive = small, poorly fitted or top-dose-only effect, or another doubt; inactive = no such curve, though single readings can be large or run the other way.

test: qHTS Assay for Identifying Gametocytocidal Compounds (AID 743244);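 note: actives lower the fluorescent signal which means gametocytes are killed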; details: P. falciparum 3D7 stage III-V gametocytes, alamarBlue, 72 h; max response: hits give low values
Procedure, shortened: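 A resazurin-based viability read-out was applied to mature P. falciparum gametocytes: 72 h compound treatment, then 24 h dye incubation, with falling fluorescence signalling gametocytocidal effect.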
% is set by controls: 0 for no effect and ±100 for the full control effect.

Q: Which max response does the source give for `O=C(O)CCCC/C=C(\c1ccccc1)c1cccnc1` here?
A: The max response was 0.181%.

Q: With `C[C@@H]1C[C@H]2[C@@H]3CCC4=CC(=O)C=C[C@]4(C)[C@@]3(F)[C@@H](O)C[C@]2(C)[C@@]1(O)C(=O)COC(=O)c1cccc(S(=O)(=O)O)c1` as the compound, how does the max response read?
A: The max response was 12.5%.

Q: For `OC[C@H]1O[C@@H](O[C@H]2[C@H](O)[C@@H](O)[C@H](O)O[C@@H]2CO)[C@H](O)[C@@H](O)[C@@H]1O`, which max response is on record?
A: Its max response is 2.58%.

Q: Which max response does the source give for `NC[C@@H]1O[C@H](O[C@H]2[C@@H](O)[C@H](O[C@@H]3[C@@H](O)[C@H](N)C[C@H](N)[C@H]3O[C@H]3O[C@H](CO)[C@@H](O)[C@H](O)[C@H]3N)O[C@@H]2CO)[C@H](N)[C@@H](O)[C@@H]1O` here?
A: The max response was 20.3%.

Q: Which max response does the source give for `CC(O)CN(C)C` (stereo not given) here?
A: The max response was -6.61%.

Q: For `Cc1c(O)c(=O)ccn1C`, which max response is on record?
A: The max response was 2.04%.

Q: For `CNCC(=O)N[C@@H](CCCN=C(N)N)C(=O)N[C@H](C(=O)N[C@@H](Cc1ccc(O)cc1)C(=O)N[C@H](C(=O)N[C@@H](Cc1cnc[nH]1)C(=O)N1CCC[C@H]1C(=O)N[C@@H](C)C(=O)O)C(C)C)C(C)C`, which max response is on record?
A: Its max response is 5.17%.

Q: With `NC(=O)[C@H]1O[C@@H](O)[C@H](O)[C@@H](O)[C@@H]1O` as the compound, how does the max response read?
A: The max response was -1.37%.

Q: Which max response does the source give for `O=C(O)CCC/C=C\C[C@@H]1[C@@H](/C=C/[C@@H](O)COc2cccc(C(F)(F)F)c2)[C@H](O)C[C@@H]1O` here?
A: The max response was 7.42%.

Q: Which max response does the source give for `CC(=O)Oc1cccc2c1C(=O)c1c(OC(C)=O)cc(C(=O)O)cc1C2=O` here?
A: The max response was -7.57%.
